In PubChem BioAssay AID651939 (The Scripps Research Institute Molecular Screening Center, 2012):
The list shows a part of the results. The source made the active and inactive calls. Cut-off read from the data, not from the text of the source: active = IC50 below about 9 µM; inactive = the rest.

experiment: compound binding to PG126 antibody – biochemical, TR-FRET, distinct HIV envelope site, counter-screen for PG9 antibody binder project, dose response (AID 651939); details: TR-FRET binding to antibody PG126, counterscreen

**Q.** With `Cc1cccc(Nc2nc3c(S(=O)(=O)c4ccccc4)nnn3c3ccccc23)c1C` as the compound, how does the IC50 read?
**A.** 3.75 µM (active)

**Q.** Which IC50 does the source give for `CC1(C)Cc2ccccc2-c2[nH]c(=S)[nH]c(=O)c21` here?
**A.** 66.1 µM (inactive)

**Q.** Which IC50 does the source give for `O=C(Oc1ccccc1)Oc1ccc2c(c1)oc(=O)c1ccccc12` here?
**A.** 4.13 µM (active)

**Q.** For `O=C(Nc1nnc(-c2ccccc2F)s1)c1ccccc1F`, which IC50 is on record?
**A.** 17.9 µM (inactive)

**Q.** Which IC50 does the source give for `COC(=O)C1=C(C)N(Cc2ccccc2C(F)(F)F)C(=NCc2ccc(OC)cc2)NC1c1cccc(C(F)(F)F)c1` (configuration not stated) here?
**A.** > 67 µM (inactive)

**Q.** Which IC50 does the source give for `COc1ccc(-c2c(C)nn3c(N4CCC(C(=O)N5CCCCC5)CC4)cc(C)nc23)cc1OC` here?
**A.** > 67 µM (inactive)

**Q.** With `S=c1[nH]c2ccccc2c2ccccc12` as the compound, how does the IC50 read?
**A.** 60.4 µM (inactive)
